Reference: PubChem BioAssay (NCI)
This is part of a sample that, as a whole, favours compounds with a hit. Of some 79,000 tested, about 15% had one in any assay. Values without a mark were called inactive. Active and inactive are the calls of the source. Rule as the data show it: active = growth inhibition above about 70%; inactive = the rest.

Experiment: NCI Yeast Anticancer Drug Screen. Data for the mlh1 rad18 strain (AID 175)
Settings: S. cerevisiae mlh1 rad18 strain growth inhibition, active compounds read high
Description: Growth inhibition of yeast strains with defined genetic alterations is measured as a screen for potential anti-cancer activity. Selected strains with alterations in DNA damage repair or cell cycle control were exposed to compounds and growth inhibition was measured relative to vehicle treated controls. The strain used in this assay is mlh1 rad18

[1] = at 5.0 µM (retest, dose inferred, filed as 0.5)
[2] = at 50.0 µM (retest, dose inferred, filed as 5.0)

SMILES | growth inhibition [1] | growth inhibition [2] | growth inhibition (at 50.0 µM)
[O-]c1c2cc(-[n+]3c(-c4ccccc4)cc(-c4ccccc4)cc3-c3ccccc3)cc1CO[C@@H](c1ccccc1)[C@H](c1ccccc1)OCCOCCO[C@@H](c1ccccc1)[C@H](c1ccccc1)OC2 | 98% (active) | 94% (active) | 29.6%
O=P(OCCCl)(OCCCl)C(Nc1cccc2ccccc12)c1ccccc1 (configuration not stated) | 4% | 84% (active) | 90.2% (active)
OC(Cn1cncn1)(Cn1cncn1)c1ccc(Cl)cc1Cl | 75% (active) | 81% (active) | 48.2%
COc1ccccc1CN1CCCN(Cc2ccccc2OC)C1c1cc(Cl)cc(Cl)c1O | 52% | 99% (active) | 78.6% (active)
COc1ccc(CNC(C#N)c2ccccc2)cc1OC (configuration not stated) | 2% | -5% | 99.5% (active)
Clc1nc2cc3nc(Cl)c(Cl)nc3cc2nc1Cl | 29% | 91% (active) | -1.2%
Cn1c(CCC2(C)Cc3ccccc3C(=O)O2)cc2ccccc2c1=O (configuration not stated) | 2% | 48% | 49%
CCCn1cc2c(SC)nc(SC)nc2n1 | -3% | 14% | 98.1% (active)
CC1CCCC(CCN(C)CCC2CCCCC2)CC1 (configuration not stated) | 45% | 98% (active) | 99.1% (active)
CCCCC1(C(O)CC)Sc2ccccc2N1C (configuration not stated) | -12% | 90% (active) | 56%
Clc1ncccc1-n1cccc1/C=N\N=C/c1cccn1-c1cccnc1Cl | -1% | 99% (active) | 21.7%
O=C1c2ccc3c4ccccc4n(Cc4ccccc4)c3c2C(=O)N1c1ccccc1 | 47% | 47% | 91.3% (active)
CSc1nc(C)cc(SCc2ccc(Cl)cc2Cl)n1 | -2% | 21% | -25.4%
N#CC(CCCCl)(c1ccccc1)c1ccccc1 | 15% | 69% | 92.2% (active)
